# Test results from paper PMC10726135, “HNF4α isoforms regulate the circadian balance between carbohydrate and lipid metabolism in the liver”.
# Whole data set: some 18,000 sequences, median “log2 normalized intensity” near 0.36, cut for the highest 2% near 7.3. The full list was thinned out, with the highest values kept by preference.
# Biological target: T1, HNF4alpha8 (COS-7 nuclear extract) (Homo sapiens, UniProt P41235-5 1-452)
# T1 sequence: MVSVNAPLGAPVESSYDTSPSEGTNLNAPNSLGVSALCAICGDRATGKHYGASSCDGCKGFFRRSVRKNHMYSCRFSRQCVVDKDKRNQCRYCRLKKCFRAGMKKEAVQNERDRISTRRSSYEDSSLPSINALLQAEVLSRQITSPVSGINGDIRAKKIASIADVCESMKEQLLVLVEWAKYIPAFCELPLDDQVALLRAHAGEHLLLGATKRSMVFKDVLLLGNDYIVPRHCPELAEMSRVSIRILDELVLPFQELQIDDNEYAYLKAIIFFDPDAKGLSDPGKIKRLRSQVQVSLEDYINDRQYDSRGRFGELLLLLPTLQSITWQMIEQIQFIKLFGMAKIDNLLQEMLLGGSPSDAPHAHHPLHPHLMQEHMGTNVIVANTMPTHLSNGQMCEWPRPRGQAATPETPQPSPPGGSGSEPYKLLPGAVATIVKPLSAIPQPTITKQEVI
# Assay: protein-binding microarray; COS-7 nuclear extract on double-stranded Agilent 4x180k PBM; binding buffer, salt, pH and temperature not given in the material; high values mean tight binding
# Settings: chain copies: 2; label: 3' end of strand 1 on the slide; dsDNA, one strand shown
# Outline: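 COS-7 cells were transiently transfected by CaPO4 with an expression vector for a human HNF4α isoform, and nuclear extracts were prepared from them. The extracts were applied to a custom Agilent SurePrint G3 4x180k array of double-stranded ~60-nt oligonucleotides, with ~44,000 test sequences spotted in quadruplicate. An Agilent G2565CA scanner imaged bound HNF4α at 2-µm resolution. Binding signal is the background-corrected, normalized gProcessedSignal from Agilent software.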
row,Sequence,binding signal [log2 normalized intensity]
1,ATTACCAATGAGAAACCTCAAAGGTTAGGGGCCTAGGGAGATTAGAGTATCGGTCGA,0.852
2,GTAACCTTTGCCCCCCAAGTTGAAGCCATCGCCTAGGGAGATTAGAGTATCGGTCGA,5.74
3,AGCTTGCTCTCACCAGCTTCTTCTCTTTGAGCCTAGGGAGATTAGAGTATCGGTCGA,-0.143
4,GTGGGAGAGCAAGGGTCAAGGGTCATTTGTGCCTAGGGAGATTAGAGTATCGGTCGA,7.65
5,GGTTGCCCAGGGAGAGCTGGACTTTCATCTGCCTAGGGAGATTAGAGTATCGGTCGA,5.54
6,TATGAGAGAGAGAGAGAGGTGGGCAAAGGTGCCTAGGGAGATTAGAGTATCGGTCGA,1.33
7,CCTGTTTGACCTTCGAACCCTTGCCATTTAGCCTAGGGAGATTAGAGTATCGGTCGA,7.81
8,GCAGGGGATGCCCTTTGACCTCTGCTTCCTGCCTAGGGAGATTAGAGTATCGGTCGA,8.67
9,CTTGGACTTTAACCTTTAGATTACTAGGAAGCCTAGGGAGATTAGAGTATCGGTCGA,6.61
10,CCCAGGGACTTTGGCCTTACTTGGCCTGTTGCCTAGGGAGATTAGAGTATCGGTCGA,3.01
11,AGGGACTTTGATCTTCTTACCCCTTTGCTGGCCTAGGGAGATTAGAGTATCGGTCGA,3.3
12,AAAGTTCAGTTGCAAAGAACAGAATCCAGTGCCTAGGGAGATTAGAGTATCGGTCGA,-0.777
13,GGAGACCACTGGTGTAAGCTCTGGAGTCCAGCCTAGGGAGATTAGAGTATCGGTCGA,1.64
14,TTCACAGAGCAAGGGTCCAGATTAGAGCACGCCTAGGGAGATTAGAGTATCGGTCGA,2.52
15,CGCTCCCCGACCTCCTGCTGCAGCTCTGGGGCCTAGGGAGATTAGAGTATCGGTCGA,-0.577
16,GTCCACACATTCCTAGACCTTTGACCTTTAGCCTAGGGAGATTAGAGTATCGGTCGA,8.88
17,CAAGCTTGATCCAGGATCCTTCTTGACCAGGCCTAGGGAGATTAGAGTATCGGTCGA,1.18
18,TTGCAGACCTTGGTCAAAGTGACACATTCCGCCTAGGGAGATTAGAGTATCGGTCGA,0.772
19,CTAAGCAGCGAAGCTGTGTCAGGCATTGTAGCCTAGGGAGATTAGAGTATCGGTCGA,-0.633
20,TTTGTCCCCCACCTGTGAAGATAAGCTGTCGCCTAGGGAGATTAGAGTATCGGTCGA,3.17
21,CCTGAGAGGCCAGTTTGACCTTTGCATTCTGCCTAGGGAGATTAGAGTATCGGTCGA,8.31
22,ATTCCCTCCAGCAGGGGATGCCCTTTGACCGCCTAGGGAGATTAGAGTATCGGTCGA,9.35
23,CCTGCTTCCAGGCTTGTACCTTGACCTTCTGCCTAGGGAGATTAGAGTATCGGTCGA,7.46
24,ACTTTGACCTAGAAGCCAGGGACCAGGAAGGCCTAGGGAGATTAGAGTATCGGTCGA,-0.796
25,CCCTCGGGCCGGGAAACGCCCTCGGCGCGCGCCTAGGGAGATTAGAGTATCGGTCGA,1.34
